The nature of experiment [1]: qHTS assay to identify small molecule agonists of the peroxisome proliferator-activated receptor delta (PPARd) signaling pathway - cell viability counter screen (AID 743211). Further: nearly all actives have a fitted effect of over 55% in size. Further: potency means the concentration at half of the fitted maximal effect. The procedure, abridged: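 Tox21 library compounds, delivered in DMSO, were incubated 17 h with PPARd-bla HEK293H cells; cytotoxicity was taken from CellTiter-Glo luminescence read 30 min after reagent addition.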

The target of experiment [2] is Peroxisome proliferator-activated receptor delta (Homo sapiens) (UniProt Q03181). Briefly: qHTS assay to identify small molecule antagonists of the peroxisome proliferator-activated receptor delta (PPARd) signaling pathway (AID 743215; active means well fitted inhibition curve with a large enough effect in the signal ratio in the repeat runs, not every such curve was filed as active; the % refers to the signal ratio;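 further: cells stimulated with agonist L165041 at 300 nM final during compound exposure; series mostly up to about 62 µM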). The procedure, abridged:
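Inhibition of L165041-driven (300 nM final) PPARd signaling is scored in HEK293H UAS-bla cells. Exposure lasts 17 h at 37 C; beta-lactamase activity is then read by FRET substrate fluorescence after 2 h at room temperature.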
In general terms: Quantitative high-throughput screening tests each substance at several concentrations.

A short description of experiment [3]: qHTS assay to identify small molecule agonists of the farnesoid-X-receptor (FXR) signaling pathway - cell viability counter screen (AID 743218). Further: nearly all actives have a fitted effect of over 45% in size. The method, boiled down:
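Cytotoxicity counter-screen run in parallel, same wells: FXR-UAS-bla HEK 293T cells dosed 16 h at 37 C, viability read by CellTiter-Glo luminescence after 30 min at room temperature.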

For experiment [4], the target named is Vitamin D3 receptor (Homo sapiens) (UniProt P11473). Briefly: qHTS assay to identify small molecule agonists of the vitamin D receptor (VDR) signaling pathway (AID 743222; calls by dose curve). The method, boiled down:
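Quantitative HTS agonist-mode screen: compounds in DMSO were pin-transferred onto VDR-bla cells and incubated 16 h at 37C, 5% CO2. Reporter activity was detected with LiveBLAzer B/G FRET substrate after 2 h at room temperature.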

A short description of experiment [5]: qHTS assay to identify small molecule agonists of the vitamin D receptor (VDR) signaling pathway - cell viability counter screen (AID 743224). Further: series mostly up to about 63 µM; nearly all actives have a fitted effect of over 50% in size. The procedure, abridged: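 Viability is measured in the same wells as the VDR-bla reporter assay: after 16 h compound treatment and 2 h substrate loading, CellTiter-Glo is added and luminescence read 30 min later.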
Experiment [6] in a line: qHTS assay to identify small molecule antagonists of the vitamin D receptor (VDR) signaling pathway - cell viability counter screen (AID 743225). Further: nearly all actives have a fitted effect of over 50% in size. Further: potency means the concentration at half of the fitted maximal effect. The procedure, abridged:
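Same-well multiplex: following 16 h treatment of HEK 293T cells carrying a UAS-driven beta-lactamase reporter with compound and agonist (3 nM final), and a 2 h FRET substrate step, CellTiter-Glo was added and luminescence read after 30 min.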

Experiment [7] can be described thus: qHTS assay to identify small molecule agonists of the NFkB signaling pathway (AID 1159509; active means well fitted curve in the direction sought with a large enough effect in the signal ratio in the repeat runs, not every such curve was filed as active; the % refers to the signal ratio; further: series mostly up to about 61 µM). The procedure, abridged:
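NFkB-bla ME-180 cells carry a beta-lactamase reporter under an NF-kB response element. They were plated overnight, then exposed to compounds for 5 h at 37 C. Read-out is LiveBLAzer FRET after 1.5 hr at room temperature (405 nm excitation; 460/530 nm emission).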

Experiment [8] can be described thus: qHTS assay to identify small molecule agonists of the NFkB signaling pathway - cell viability counter screen (AID 1159515; calls by dose curve; further: nearly all actives have a fitted effect of over 55% in size; further: potency means the concentration at half of the fitted maximal effect). The method, boiled down:
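Multiplexed viability readout: after the 5 hr compound exposure and 1.5 hr FRET substrate step, CellTiter-Glo reagent went into the same NFkB-bla ME-180 wells; ATP luminescence was measured after 30 min at room temperature.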

Experiment [9] can be described thus: qHTS assay to identify small molecule agonists of the endoplasmic reticulum stress response signaling pathway (AID 1159516; active means well fitted activation curve with a large enough effect in the signal ratio in the repeat runs, not every such curve was filed as active; the % refers to the signal ratio). The procedure, abridged: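 Tox21 10K library screened in quantitative HTS format on ESRE-bla HeLa cells, a beta-lactamase reporter under ER stress response element control; 5 hr treatment, FRET read.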
In experiment [10] the target is Nuclear receptor ROR-gamma (Homo sapiens) (UniProt P51449). Briefly: qHTS assay to identify small molecule antagonists of the retinoid-related orphan receptor gamma (ROR-gamma) signaling pathway (AID 1159521; further: top concentration of the series differs between compounds; nearly all actives have a fitted effect of over 50% in size). The procedure, abridged: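 Inducible-expression reporter assay: doxycycline (1 uM final) switched on RORγ in CHO cells bearing a ROR response element-luciferase construct, with test compounds present from 2 h beforehand. Decreased luminescence after 16 h defined antagonist activity.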

The nature of experiment [11]: qHTS assay to identify small molecule agonists of the AP-1 signaling pathway - cell viability counter screen (AID 1159525; calls by dose curve; further: nearly all actives have a fitted effect of over 55% in size). The method, boiled down: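 AP-1-bla ME-180 cells in Opti-MEM with 0.5% dialyzed FBS, compound exposure 5 h at 37 C in 15-point titration. Viability read in the same wells as ATP content by CellTiter-Glo luminescence, normalised to tetra-n-octylammonium bromide and DMSO controls.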

Experiment [12] in a line: qHTS assay to identify small molecule agonists of the AP-1 signaling pathway (AID 1159526; calls by dose curve).
Experiment [13] can be described thus: qHTS assay to identify small molecule antagonists of the peroxisome proliferator-activated receptor delta (PPARd) signaling pathway - cell viability counter screen (AID 743213). Further: nearly all actives have a fitted effect of over 50% in size. The method, boiled down: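 PPARd-bla HEK293H cells (3000/well) got compound plus 300 nM L165041 agonist for 17 h at 37 C. Viability in the same wells came from CellTiter-Glo luminescence after 30 min at room temperature.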

A short description of experiment [14]: qHTS assay to identify small molecule antagonists of the farnesoid-X-receptor (FXR) signaling pathway - cell viability counter screen (AID 743221; active means well fitted cell-killing curve with a large enough effect in the repeat runs, not every such curve was filed as active; further: nearly all actives have a fitted effect of over 50% in size). The procedure, abridged: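 Cytotoxicity is taken from ATP luminescence (CellTiter-Glo, 30 min, room temperature) in FXR-bla HEK 293T cells previously incubated 16 h at 37 C with compound and chenodeoxycholic acid at 50 uM final.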

Experiment [15] in a line: qHTS assay to identify small molecule antagonists of the retinoid-related orphan receptor gamma (ROR-gamma) signaling pathway - cell viability counter screen (AID 1159520). Further: nearly all actives have a fitted effect of over 50% in size. The method, boiled down: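 Tet-on ROR gamma CHO cells were given compounds for 2 hr, then doxycycline hyclate at 1 uM final, and incubated 16 hr at 37 C. Viability was measured as ATP content by CellTiter-Glo luminescence.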

The target of experiment [16] is Peroxisome proliferator-activated receptor delta (Homo sapiens) (UniProt Q03181). Briefly: qHTS assay to identify small molecule agonists of the peroxisome proliferator-activated receptor delta (PPARd) signaling pathway (AID 743212; calls by dose curve). The method, boiled down: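 GeneBLAzer UAS-bla HEK293H cells carrying a PPARδ construct were exposed to compounds at 37 °C. Beta-lactamase activity was read by FRET fluorescence after 2 h at room temperature with LiveBLAzer B/G substrate.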

Experiment [17] concerns the target Bile acid receptor (Homo sapiens) (UniProt Q96RI1). Briefly: qHTS assay to identify small molecule antagonists of the farnesoid-X-receptor (FXR) signaling pathway (AID 743217; active means well fitted inhibition curve with a large enough effect in the signal ratio in the repeat runs, not every such curve was filed as active; the % refers to the signal ratio). The method, boiled down:
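Antagonist mode against 50 uM (final) chenodeoxycholic acid stimulation in FXR-bla HEK 293T cells, 16 h at 37 °C. Inhibition detected as reduced beta-lactamase activity via LiveBLAzer B/G FRET fluorescence after 2 h at room temperature.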

The target is the same in experiment [18]. Briefly: qHTS assay to identify small molecule agonists of the farnesoid-X-receptor (FXR) signaling pathway (AID 743220; active means well fitted activation curve with a large enough effect in the signal ratio in the repeat runs, not every such curve was filed as active; the % refers to the signal ratio). The method, boiled down: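 Beta-lactamase reporter under UAS control in GeneBLAzer FXR HEK 293T cells (5000/well) measured with LiveBLAzer FRET substrate after 2 h at room temperature. Compound exposure lasted 16 h at 37C.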
The target in experiment [19] is Vitamin D3 receptor (Homo sapiens) (UniProt P11473). Description: qHTS assay to identify small molecule antagonists of the vitamin D receptor (VDR) signaling pathway (AID 743223; active means well fitted inhibition curve with a large enough effect in the signal ratio in the repeat runs, not every such curve was filed as active; the % refers to the signal ratio). The procedure, abridged: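 Quantitative HTS in VDR-bla reporter cells stimulated with 1alpha,25-dihydroxyvitamin D3, 3 nM final. Compound exposure 16 h, 37C, 5% CO2. Read-out: beta-lactamase FRET substrate fluorescence, 2 h RT.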

Results filed as inconclusive are left out. Unmarked numbers belong to inactive results. Calls of active or inactive are those of the source. Unless noted, the call rests on the fitted dose curve; in most records, active means well fitted curve in the direction sought with a large enough effect in the repeat runs; inconclusive means weak or mixed curves; inactive means no such curve, though single readings can be large; an effect the other way counts as inactive or inconclusive.

Sequence of Bile acid receptor (Homo sapiens) (Q96RI1 whole entry, looked up): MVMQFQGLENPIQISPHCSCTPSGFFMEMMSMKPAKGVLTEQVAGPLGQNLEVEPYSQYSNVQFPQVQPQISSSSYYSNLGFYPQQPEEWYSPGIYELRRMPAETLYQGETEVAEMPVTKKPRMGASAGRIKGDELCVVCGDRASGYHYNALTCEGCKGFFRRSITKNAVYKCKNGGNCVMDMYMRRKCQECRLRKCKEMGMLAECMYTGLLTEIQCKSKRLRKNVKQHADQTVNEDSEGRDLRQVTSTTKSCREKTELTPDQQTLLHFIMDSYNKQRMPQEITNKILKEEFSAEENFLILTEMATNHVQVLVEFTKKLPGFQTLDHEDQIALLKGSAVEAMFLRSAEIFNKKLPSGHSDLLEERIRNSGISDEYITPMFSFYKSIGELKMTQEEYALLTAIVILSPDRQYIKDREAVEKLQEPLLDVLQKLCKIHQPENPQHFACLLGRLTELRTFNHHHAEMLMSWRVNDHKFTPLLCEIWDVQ
Sequence of Peroxisome proliferator-activated receptor delta (Homo sapiens) (Q03181 whole entry, looked up): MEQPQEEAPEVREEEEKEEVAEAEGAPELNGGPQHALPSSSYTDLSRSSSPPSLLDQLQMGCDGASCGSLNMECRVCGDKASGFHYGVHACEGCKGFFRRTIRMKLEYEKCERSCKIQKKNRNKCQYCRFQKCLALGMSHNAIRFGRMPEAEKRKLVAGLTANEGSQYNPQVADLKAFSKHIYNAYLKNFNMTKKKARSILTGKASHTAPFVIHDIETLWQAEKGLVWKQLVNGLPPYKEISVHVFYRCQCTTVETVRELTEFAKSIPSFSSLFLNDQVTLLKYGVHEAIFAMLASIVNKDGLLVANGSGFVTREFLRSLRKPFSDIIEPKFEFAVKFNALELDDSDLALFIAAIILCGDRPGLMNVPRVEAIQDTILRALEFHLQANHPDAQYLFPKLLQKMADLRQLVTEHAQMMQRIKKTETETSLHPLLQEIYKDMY
Sequence of Vitamin D3 receptor (Homo sapiens) (P11473 whole entry, looked up): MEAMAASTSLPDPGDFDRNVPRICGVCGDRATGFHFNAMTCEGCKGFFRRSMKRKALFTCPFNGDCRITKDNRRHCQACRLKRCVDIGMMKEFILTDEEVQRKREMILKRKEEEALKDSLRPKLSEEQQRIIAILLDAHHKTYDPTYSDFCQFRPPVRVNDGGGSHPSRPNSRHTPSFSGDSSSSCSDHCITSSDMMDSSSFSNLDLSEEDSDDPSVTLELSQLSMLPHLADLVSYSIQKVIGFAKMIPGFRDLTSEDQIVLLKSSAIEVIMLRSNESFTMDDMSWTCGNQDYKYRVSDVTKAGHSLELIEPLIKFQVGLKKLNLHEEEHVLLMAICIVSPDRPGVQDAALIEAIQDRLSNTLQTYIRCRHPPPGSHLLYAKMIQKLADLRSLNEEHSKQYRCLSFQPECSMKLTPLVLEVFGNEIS

On to `COC(CC(C)CCCC(C)(C)O)OC` (configuration not stated), for which the Potency entry in experiment [1], in experiment [2], in experiment [3], in experiment [5], in experiment [6] and in [8] was “inactive” in each case. The Potency result in [9], in experiment [10] and in experiment [11] was “inactive” in each case. Besides, the compound was classed as inactive in [4], in [7] and in experiment [12].
Consider `C[C@H](CS)C(=O)N1CCC[C@H]1C(=O)O`, for which the Potency entry in experiment [1], in experiment [13], in experiment [3], in experiment [14], in experiment [8] and in experiment [9] was “inactive” throughout. The Potency entry in experiment [15] and in experiment [11] was “inactive” each time. For the same compound, the result in [7] and in experiment [12] was inactive.
On to `CCCCCCCC/C=C\CCCCCCCC(=O)OCCO`, for which the Potency result in experiment [1], in [13], in experiment [2], in [3], in [5] and in [8] was “inactive” throughout. Besides, the Potency entry in experiment [9], in [15] and in experiment [11] was “inactive” in each case. In addition, the compound was called inactive in experiment [7].
For `CCC(C)(C)C(=O)O`, the Potency result in experiment [1], in [13], in experiment [3], in experiment [18], in experiment [14] and in experiment [6] was “inactive” in each case. Moreover, the Potency result in experiment [8], in experiment [9], in experiment [10] and in experiment [11] was “inactive” throughout. Besides, the result in experiment [16], in [17], in [4], in experiment [19], in experiment [7] and in [12] was inactive.
Take `O=C(O)CCC(=O)OC[C@@H](NC(=O)C(Cl)Cl)[C@H](O)c1ccc([N+](=O)[O-])cc1`: the Potency result in [1], in [13], in experiment [14], in experiment [6], in [8] and in [9] was “inactive” throughout. In addition, the Potency result in [10] and in experiment [11] was “inactive” each time. Further, the call in experiment [16], in experiment [7] and in experiment [12] was inactive.
With `CCCCCCCCCCCSCC(=O)O`, the Potency is 15.5 µM (active) in experiment [1] and 21.9 µM (active) in experiment [6]. Moreover, the Potency result in experiment [14], in experiment [8], in experiment [9], in experiment [15] and in experiment [11] was “inactive” each time. Moreover, the compound was called inactive in experiment [7] and in experiment [12].
In the case of `CCN(CC)CCOC(=O)C(c1ccccc1)c1ccccc1`, the Potency entry in experiment [1], in [2], in experiment [3], in [18], in [14] and in experiment [5] was “inactive” throughout. Also, the Potency entry in [6], in [8], in [9], in [10] and in [11] was “inactive” throughout. Besides, the compound was called inactive in [16], in experiment [17], in experiment [4], in experiment [7] and in experiment [12].
Take `OCC(CO)n1cnc(-c2ccc(F)cc2)c1-c1ccnc(Oc2ccccc2)n1`: the Potency result in experiment [1], in experiment [13], in experiment [3], in experiment [14], in experiment [6] and in experiment [8] was “inactive” each time. Besides, the Potency entry in experiment [9], in [10] and in experiment [11] was “inactive” in each case. Further, the call in experiment [16], in experiment [4], in [19], in [7] and in experiment [12] was inactive.
As to `O=S(=O)(O)CO`, the Potency entry in [1], in experiment [13], in [14], in experiment [8], in [9] and in [15] was “inactive” in each case. The Potency result in experiment [11] is “inactive”. Besides, the result in experiment [4], in experiment [19], in experiment [7] and in experiment [12] was inactive.
As to `CCCCCCCCCCCCCOS(=O)(=O)O`, in [7], the call was inactive. In experiment [8], the Potency is 54.9 µM (active). Also, the Potency result in [9] and in experiment [10] was “inactive” throughout.
Turning to `CC(C)Cc1ccc(CC(=O)O)cc1`, the Potency entry in experiment [1], in experiment [3], in experiment [18], in experiment [14], in experiment [6] and in experiment [8] was “inactive” each time. Also, the Potency entry in [9], in [10] and in [11] was “inactive” each time. In addition, the call in [16], in experiment [17], in experiment [4], in experiment [19] and in experiment [7] was inactive.

The values are drawn from PubChem BioAssay (Tox21).
